A selection: hits, their analogues and other compounds. The true share with any hit is near 7.7%.
Giardia FBPA inh-1: qHTS Assay for Inhibitors of Fructose-1,6-bisphosphate Aldolase from Giardia Lamblia; purified Giardia FBPA; Potency, µM (doses to about 59.6 µM), most hits filed as inhibitors; A8B2U2; 0.71% of 290,000 active; AID 2451, 2010; further: nearly all actives have a fitted effect of over 55% in size
Target sequence (A8B2U2 whole entry, looked up): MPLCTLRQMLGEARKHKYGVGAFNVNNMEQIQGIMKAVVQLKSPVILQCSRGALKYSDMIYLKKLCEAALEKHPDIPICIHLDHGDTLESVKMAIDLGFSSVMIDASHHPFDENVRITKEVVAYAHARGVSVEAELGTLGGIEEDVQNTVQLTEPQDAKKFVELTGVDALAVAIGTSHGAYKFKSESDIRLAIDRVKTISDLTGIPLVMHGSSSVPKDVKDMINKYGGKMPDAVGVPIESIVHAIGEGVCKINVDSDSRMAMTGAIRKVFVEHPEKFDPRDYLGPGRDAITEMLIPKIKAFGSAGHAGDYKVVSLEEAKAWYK
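40 nM FBPA preincubated 10 min at RT with compound (up to 57.5 uM final), then substrate plus GAPDH/TPI/NAD/arsenate coupling and diaphorase/resazurin added. Fluorescence read after 20 min at RT, 525/598 nm.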
RE007 growth inh: qHTS Assay for Inhibitors of the HIV-1 protein Vpr; AID 651644, 2012; Potency, µM (top dose mostly 92.2 µM), usual class: inhibitors; 0.21% of 360,000 active; S. pombe RE007 Vpr strain, BacTiter-Glo ATP luminescence, 24 h; active means well fitted falling curve with a large enough effect; inconclusive means small, poorly fitted or top-dose-only effect; inactive means no such curve, though single readings can be large or run the other way; further: nearly all actives have a fitted effect of over 50% in size
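Fission yeast strain RE007, carrying one chromosomally integrated HIV-1 vpr copy, was seeded at OD 0.01 in PMG+AL medium with 23 nL pinned compound. After 24 h at 30 °C and 99% humidity, viability was read by BacTiter-Glo luminescence.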
HCMV inh: qHTS Assay for inhibitors of the human cytomegalovirus (HCMV). activity change, negative = inhibition, % at 57.5 µM. 4.5% of 410,000 active. HFF cells, HCMV-luciferase reporter, 72 h; active compounds read low. AID 1259415, 2018; in the data active means activity change below about -60%; inconclusive means no clear call, values can overlap the other calls; inactive means above about -39%
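Compounds were evaluated in HFFs infected with an HCMV luciferase reporter virus (MOI 1 PFU/cell). Luciferase in lysates collected 72 h post infection served as the replication measure.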
Sm TGR inh: qHTS Assay for the Inhibitors of Schistosoma Mansoni Peroxiredoxins; purified TGR, DTNB reduction, TNB absorbance 405 nm; Potency, µM (series often up to 114 µM), actives largely listed as inhibitors; 3% of 360,000 active; further: nearly all actives have a fitted effect of over 60% in size
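Kinetic colorimetric format: TGR-catalysed, NADPH-driven DTNB reduction monitored via TNB absorbance. Enzyme dispensed at 20 nM; compound exposure 15 min at room temperature before reaction start.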
Tb PYK inh: qHTS of Trypanosoma Brucei Inhibitors | pyruvate kinase (Trypanosoma brucei), Q57TT1 | TbPYK enzyme, Kinase-Glo Plus ATP luminescence, 45 min | Potency, µM (doses to about 76.8 µM), usual class: inhibitors | 0.12% of 410,000 active; further: nearly all actives have a fitted effect of over 50% in size
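Quantitative HTS: titrated library compounds versus trypanosomal pyruvate kinase in TEA buffer (pH 7.2) containing KCl, MgCl2, BSA and Tween-20. Reactions were initiated with ADP, 130 uM final. Kinase-Glo Plus luminescence was read after 45 min at RT.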
FMDV antiviral: High Throughput Screening for Foot and Mouth Disease Virus Antivirals | FMDV antiviral cell-based qHTS | Potency, µM (doses to about 57.9 µM), usual class: inhibitors | 1.2% of 410,000 active | AID 1159524, 2015; calls by dose curve; tested in HEK293T cells; further: read-out not given here; nearly all actives have a fitted effect of over 45% in size
Giardia growth: qHTS Assay for Inhibitors of Fructose-1,6-bisphosphate Aldolase from Giardia Lamblia: Giardia lamblia growth inhibition; Giardia lamblia trophozoite growth inhibition; AID 2785, 2010; shares compounds with Giardia FBPA inh-1; 5% of 1,500 active; Potency, µM (top dose mostly 57.5 µM), most hits filed as inhibitors;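 further: trophozoites exposed to compound for 48 h at 37 °C; nearly all actives have a fitted effect of over 70% in size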
Mammal cell tox: qHTS Assay for Inhibitors of Fructose-1,6-bisphosphate Aldolase from Giardia Lamblia: Mammalian cellular toxicity. mammalian cell viability counter-screen, qHTS. Potency, µM (series often up to 57.5 µM), actives largely listed as inhibitors. shares compounds with Giardia FBPA inh-1. 4% of 1,500 active;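 further: Chinese hamster ovary cells used as mammalian cytotoxicity surrogate; viability measured as cellular ATP by luminescence; compound exposure lasted 48 h before reading; nearly all actives have a fitted effect of over 60% in size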
Giardia FBPA inh-2: qHTS Assay for Inhibitors of Fructose-1,6-bisphosphate Aldolase from Giardia Lamblia: Primary screen confirmation | shares compounds with Giardia FBPA inh-1 | purified Giardia aldolase enzyme activity, qHTS | Potency, µM (highest dose often 57.5 µM), usual class: inhibitors | 5% of 1,500 active | AID 2787, 2010; further: nearly all actives have a fitted effect of over 45% in size
Rabbit aldolase: qHTS Assay for Inhibitors of Fructose-1,6-bisphosphate Aldolase from Giardia Lamblia: Rabbit FBPA Selectivity; shares compounds with Giardia FBPA inh-1; Rabbit muscle FBPA enzyme inhibition, selectivity counter-screen; Potency, µM (highest dose often 57.5 µM), hits mostly inhibitors; 4% of 1,500 active; further: nearly all actives have a fitted effect of over 60% in size
Target sequence (P00883 whole entry, looked up): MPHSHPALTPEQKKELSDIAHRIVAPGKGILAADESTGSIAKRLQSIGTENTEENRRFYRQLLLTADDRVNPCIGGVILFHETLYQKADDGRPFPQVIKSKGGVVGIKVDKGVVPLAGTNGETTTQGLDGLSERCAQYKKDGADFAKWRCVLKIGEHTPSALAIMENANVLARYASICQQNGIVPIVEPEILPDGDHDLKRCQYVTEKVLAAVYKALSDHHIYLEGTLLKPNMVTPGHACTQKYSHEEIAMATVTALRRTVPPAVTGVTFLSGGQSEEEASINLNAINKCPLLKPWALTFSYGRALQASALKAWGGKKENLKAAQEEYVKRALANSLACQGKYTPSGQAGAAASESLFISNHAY
GAPDH coupling: qHTS Assay for Inhibitors of Fructose-1,6-bisphosphate Aldolase from Giardia Lamblia: Coupling assay counterscreen confirmation | shares compounds with Giardia FBPA inh-1 | GAPDH coupling enzyme counterscreen, biochemical, qHTS | Potency, µM (top dose mostly 57.5 µM), actives largely listed as inhibitors | 6% of 1,500 active | AID 2795, 2010; further: nearly all actives have a fitted effect of over 55% in size
Of the large screens only hits and unclear results are named; the others gave an inactive call (follow-up assays come after a bar, where shown); [ ] = another dose, or the depositor's remark. Unless noted, the call rests on the fitted dose curve; in most records, active means well fitted curve in the direction sought with a large enough effect; inconclusive means small, poorly fitted or top-dose-only effect, or another doubt; inactive means no such curve, though single readings can be large; an effect the other way counts as inactive or inconclusive.

O=C(Nc1ccc2nc(SCCOc3ccccc3)sc2c1)c1cccs1	FMDV antiviral inconclusive (no result: Giardia FBPA inh-1, RE007 growth inh)
CCc1ccc2oc(-c3ccc(C)c(NC(=O)Cc4ccccc4)c3)nc2c1	none (no result: Giardia FBPA inh-1, RE007 growth inh)
Cc1nnc(N/N=C/c2ccc(-c3ccc(Br)cc3)o2)n1N	Giardia FBPA inh-1 16µM | Giardia growth inactive | Mammal cell tox inactive | Giardia FBPA inh-2 inconclusive | Rabbit aldolase inconclusive | GAPDH coupling inactive
Cc1ccc(CN(Cc2ccccc2)C(=S)NCC(=O)NCc2cccnc2)o1	Giardia FBPA inh-1 15.8µM | Giardia growth inactive | Mammal cell tox inactive | Giardia FBPA inh-2 inactive | Rabbit aldolase inactive | GAPDH coupling inactive
CCCOc1ccc(/C=C/C(=O)Nc2ccc([N+](=O)[O-])cc2C)cc1	none
CN1CCC(=NNc2ccc(S(=O)(=O)N3CCOCC3)cc2[N+](=O)[O-])CC1	HCMV inh inconclusive, Sm TGR inh inconclusive
CN(C)CCCNS(=O)(=O)c1ccc(N2CCN(Cc3ccc4c(c3)OCO4)CC2)c([N+](=O)[O-])c1	Giardia FBPA inh-1 14µM | Giardia growth inactive | Mammal cell tox inactive | Giardia FBPA inh-2 inactive | Rabbit aldolase inactive | GAPDH coupling inactive
CCc1cccc(NC(=O)CN2Cc3ccccc3C2=O)c1	none (no result: Giardia FBPA inh-1, RE007 growth inh)
COc1ccc(CN2CCN(Cc3ccccc3F)CC2)c(OC)c1	Giardia FBPA inh-1 12.6µM | Giardia growth inactive | Mammal cell tox inactive | Giardia FBPA inh-2 inactive | Rabbit aldolase inactive | GAPDH coupling inactive
O=C(c1ccccc1)N1CCN(Cc2ccccc2C(F)(F)F)CC1	Giardia FBPA inh-1 20µM | Giardia growth inactive | Mammal cell tox inactive | Giardia FBPA inh-2 inactive | Rabbit aldolase inactive | GAPDH coupling inactive
COc1ccc(CN2CCN(Cc3ccc(C)cc3)CC2)c(OC)c1	Giardia FBPA inh-1 14.1µM | Giardia growth inactive | Mammal cell tox inactive | Giardia FBPA inh-2 inactive | Rabbit aldolase inactive | GAPDH coupling inactive
O=C(CCCn1c(=S)[nH]c2ccsc2c1=O)NCc1ccco1	Giardia FBPA inh-1 15.8µM | Giardia growth inactive | Mammal cell tox inactive | Giardia FBPA inh-2 inactive | Rabbit aldolase inactive | GAPDH coupling inactive
CON/C=N/C(=S)Nc1ncc(C(F)(F)F)cc1Cl	Giardia FBPA inh-1 6.29µM, RE007 growth inh inconclusive, HCMV inh inconclusive | Giardia growth inconclusive | Mammal cell tox inactive | Giardia FBPA inh-2 inactive | Rabbit aldolase inactive | GAPDH coupling inactive
CC(=O)Nc1ccc(-c2ccc(NC(C)=O)c(O)c2)cc1O	none | Giardia growth inactive | Mammal cell tox inactive | Giardia FBPA inh-2 2.6µM | Rabbit aldolase inactive | GAPDH coupling inconclusive
CC(=O)Nc1ccc(Nc2ncnc3c2c(-c2ccccc2)cn3-c2ccc(C)c(Cl)c2)cc1	FMDV antiviral inconclusive (no result: Giardia FBPA inh-1, RE007 growth inh)
CCOC(=O)c1[nH]c(=S)n(Cc2ccccc2)c1C(=O)OCC	Tb PYK inh inconclusive (no result: Giardia FBPA inh-1, Sm TGR inh)
CC(=O)N1CCc2cc(Br)cc(S(=O)(=O)N3CCC(C)CC3)c21	none (no result: Giardia FBPA inh-1, RE007 growth inh)
CCOC(=O)C1CCN(C(=O)c2ccc(NC(=O)c3nsc4ccccc34)cc2)CC1	none (no result: Giardia FBPA inh-1, RE007 growth inh)
NS(=O)(=O)c1ccc(-c2ccc(/C=C3\NC(=S)NC3=O)o2)cc1	Giardia FBPA inh-1 16µM, Sm TGR inh 8.9µM, Tb PYK inh inconclusive | Giardia growth inconclusive | Mammal cell tox inactive | Giardia FBPA inh-2 inactive | Rabbit aldolase inactive | GAPDH coupling inactive
Cn1c(=O)c(C(=O)Nc2ncccc2O)c(O)c2ccccc21	Giardia FBPA inh-1 8.9µM, RE007 growth inh inconclusive | Giardia growth inactive[10.4 µM] | Mammal cell tox inactive | Giardia FBPA inh-2 inconclusive | Rabbit aldolase inconclusive | GAPDH coupling inactive
COc1cc(OC)cc(C(=O)N2CCN(Cc3ccccc3[N+](=O)[O-])CC2)c1	Giardia FBPA inh-1 18µM | Giardia growth inactive[10.4 µM] | Mammal cell tox inactive | Giardia FBPA inh-2 inactive | Rabbit aldolase inactive | GAPDH coupling inactive
Cc1cccc(N2CCN(S(=O)(=O)c3cc(C(=O)Nc4ccc(Oc5ccccc5)cc4)ccc3F)CC2)c1C	HCMV inh inconclusive, FMDV antiviral inconclusive (no result: Giardia FBPA inh-1, RE007 growth inh)
CNc1nc(-c2ccc(S(=O)(=O)N3CCCCC3)cc2)cs1	none (no result: Giardia FBPA inh-1)

Assay outcomes (PubChem)
